The text below walks through data of PubChem BioAssay (NCI).

The panel holds about 83,000 compounds, 20% with a hit somewhere; the sample as a whole holds those more often.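 Cells were grown in 96-well plates and exposed to the test compound at a single concentration for 48 hours; results are reported as percent growth, with values below 10 considered active.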 The source made the active and inactive calls.

For this assay, the system named is MDA-MB-468 breast. As to the kind of experiment: NCI-60 one-dose screen, 48 h (100 = growth as untreated, 0 = no growth, -100 = all killed). Particulars: 10 µM unless noted.
With `O=c1[nH]c2ccc(Cl)cc2cc1CSc1ccccc1Nc1nccc(-c2ccc(Cl)cc2)n1`, the growth is 93.3% (inactive).

On to `COc1cc2nc(-c3cccc4cccnc34)nc(NC3CCN(Cc4ccccc4)CC3)c2cc1OC`, for which the growth was -78.5% (active). Then `CC(O)Cc1c[nH]c(=O)[nH]c1=O` (stereo not given), with 121% (inactive). With `O=C(N/N=C/c1ccc(F)cc1)c1[nH]c2ccc(I)cc2c1-c1ccccc1` the figure was 17.8% (inactive). Then `CCOC(=O)N1C=CC2C=CC1C1C=CC=CC2N1C(=O)OCC` (stereo not given), with 53.1% (inactive); and `CCN1C(=O)N(CC)C2C1NN=c1s/c(=C3\C(=O)N(C)c4ccccc43)c(=O)n12` (stereo not given), with 13.4% (inactive). In the case of `CCOC(=O)C(C)(CSSCC(C)(NC(=O)c1ccc2ccccc2c1)C(=O)OCC)NC(=O)c1ccc2ccccc2c1` (stereo not given), the growth is 109% (inactive). Then `C=C(C)[C@@H]1CC[C@]2(C(=O)O)CC[C@]3(C)[C@H](CC[C@@H]4[C@@]5(C)C[C@@H](CC#Cc6ccc(C(C)=O)s6)[C@H](O)C(C)(C)[C@@H]5CC[C@]43C)[C@@H]12`, with 63.4% (inactive); and `C[C@H]1[C@H](C)CC[C@]2(C(=O)NCCNCCN)CC[C@]3(C)C(=CC[C@@H]4[C@@]5(C)CCC(=O)C(C)(C)[C@@H]5CC[C@]43C)[C@H]12`, with 34% (inactive); and `COC(=O)c1ccccc1N(C)C`, with 107% (inactive). With `Cc1[nH]c(/C=C2\C(=O)Nc3ccc(F)cc32)c(C)c1C(=O)NC[C@H](O)CN1CCOCC1` the figure was 114% (inactive); with `COC(=O)c1c2c(c(C)[n+]([O-])c1C)C(=O)C=C(NCc1ccc(F)c(F)c1)C2=O`, -78.4% (active); with `COC(=O)[C@H](CCCCNC(=O)OCc1ccccc1)NC(=O)[C@@H](NC(=O)Nc1cc(C(F)(F)F)cc(C(F)(F)F)c1)C(C)C`, -12.9% [100 µM] (active). With `Cc1[nH]n(C(N)=S)c(=O)c1N=Nc1ccc(S(=O)(=O)Nc2ccncn2)cc1` the figure was 86.4% (inactive). Regarding `CCOC(=O)C(CCCCC(NC(C)=O)(C(=O)OCC)C(=O)OCC)(NC(C)=O)C(=O)OCC`, the growth was 107% (inactive). Then `Cc1ccc(O)c(C(=O)c2ccccc2)c1`, with 103% (inactive); and `NC1=Nc2cc(OCCCN3Cc4ccccc4C3)c(OCC3CC3)cc2C12CCCC2`, with 31.9% (inactive). With `O=C(CSc1nc2ccccc2c(=O)n1-c1ccccc1)Nc1cccc(C(=O)/C=C/c2ccccc2Cl)c1` the figure was 113% (inactive); with `COc1ccc(C(O)(c2ccccc2)C(C(=O)O)c2ccccc2)cc1` (stereo not given), 110% (inactive); with `CCOC(=O)C(Cc1ccccc1)n1c(O)c(C=Nc2ccc(C(=O)OCCN(CC)CC)cc2)sc1=O` (stereo not given), 82.6% (inactive). For `COc1ccc(C(=O)c2c(N)nc3n2CCCC3)cc1OC`, the growth was 97.7% (inactive). Regarding `CC(C)(N)CO[C@H]1C[C@H]2CC[C@@]1(C)C2(C)C`, the growth is 84% (inactive). Then `Cc1c2cnccc2c(C)c2c1c1cc(C3OCCCO3)ccc1n2C`, with -34% (active); and `CCOC(=O)c1c(C)oc2ncnc(Nc3ccc(C(=O)NCCc4ccccc4)cc3)c12`, with 90.7% (inactive).

For `Cc1cc(C)n(CC(=O)Nc2ccc(-c3nc4ccccc4s3)cc2)n1`, the growth was -3.57% (active). Regarding `CCCCCCCNC(=O)CCCNc1ncnc2c1ncn2-c1cccc(C(C)O)c1` (stereo not given), the growth is 59.7% (inactive). Then `CC(=O)c1c[nH]c2ccccc12`, with 104% (inactive).

For the molecule `Cn1cc(-c2ccc3ncc(-c4ccc(CC(=O)Nc5cc(C(C)(C)C)nn5C)cc4)cc3c2)cn1`, the growth was -2.1% [30 µM] (active). With `COC(=O)[C@H]1Cc2c([nH]c3ccccc23)[C@@H](c2cccs2)N1` the figure was 101% (inactive); with `COc1cc(-c2nnc(SCc3ccc(O)c4ncccc34)n2-c2ccccc2)cc(OC)c1OC`, -10.1% (active). Then `O=C(/C=C(/C=C/c1csc2ccccc12)OB(F)F)/C=C/c1csc2ccccc12`, with -3.4% (active). With `CC1=CC(=O)C=CC1(C)C(Cl)(Cl)Cl` (stereo not given), the growth is 98.4% (inactive).

For the molecule `CCN(CC)CCOc1ccc(/C(=C(/C)c2ccccc2)c2ccc(OC(C)=O)cc2)cc1`, the growth was 87.9% (inactive).

`COc1c(Cl)c2c(c(OC)c1OC)-c1ccc(SC)c(=O)cc1[C@@H](NC(=O)OCC(F)(F)F)CC2`: the growth is -15.5% (active). With `COc1cc(N2CCC(N3CCN(C)CC3)CC2)ccc1Nc1ncnc(Nc2ccccc2S(=O)(=O)C(C)C)n1`, the growth was 110% (inactive). For the molecule `COc1ccc2c(c1)c(-c1nonc1-c1c[nH]c3ccc(Br)cc13)cn2C`, the growth is 52.4% (inactive). Then `CC[C@@H](CO)Nc1ccc2ncc(C#Cc3cncc(C(=O)Nc4ccc(CN5CCN(C)CC5)c(C(F)(F)F)c4)c3)n2n1`, with -68.4% (active); and `Cn1c(COC(=O)N2CCCCC2)nc2c(N3CCOCC3)nc(-c3ccccc3)nc21`, with -61.7% (active); and `C#CCN(C)CCCOc1ccc(NC(=O)CCCCCCCCC(=O)NO)cc1Cl`, with 27.6% (inactive). With `CC1(C)CC[C@]23CC[C@]4(C)[C@H](CC[C@@H]5[C@@]6(C)C/C(=C/c7cccnc7)C(=O)C(C)(C)[C@@H]6CC[C@]54C)[C@H]2[C@H]1OC3=O`, the growth was 56.9% [100 µM] (inactive).
